Consider 46 compounds from article PMC4336329 (PLoS ONE, 2015).

The whole screen tested about 310,000 compounds, of which about 14,000 (4.5%) showed an effect of 50% or more. Effects have a minus sign here. The entries come from a sample that favours strong results as a whole.
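Further: peak tail current of the secondary pulse compared with the same well before compound.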

In the assay the target is human ether-à-go-go-related gene (hERG) potassium channel (human, UniProt Q12809). The assay can be described thus: primary screen, population patch clamp on CHO cells stably expressing hERG; higher = less effect of the substance.
Chain of human ether-à-go-go-related gene (hERG) potassium channel (Q12809 whole entry, looked up): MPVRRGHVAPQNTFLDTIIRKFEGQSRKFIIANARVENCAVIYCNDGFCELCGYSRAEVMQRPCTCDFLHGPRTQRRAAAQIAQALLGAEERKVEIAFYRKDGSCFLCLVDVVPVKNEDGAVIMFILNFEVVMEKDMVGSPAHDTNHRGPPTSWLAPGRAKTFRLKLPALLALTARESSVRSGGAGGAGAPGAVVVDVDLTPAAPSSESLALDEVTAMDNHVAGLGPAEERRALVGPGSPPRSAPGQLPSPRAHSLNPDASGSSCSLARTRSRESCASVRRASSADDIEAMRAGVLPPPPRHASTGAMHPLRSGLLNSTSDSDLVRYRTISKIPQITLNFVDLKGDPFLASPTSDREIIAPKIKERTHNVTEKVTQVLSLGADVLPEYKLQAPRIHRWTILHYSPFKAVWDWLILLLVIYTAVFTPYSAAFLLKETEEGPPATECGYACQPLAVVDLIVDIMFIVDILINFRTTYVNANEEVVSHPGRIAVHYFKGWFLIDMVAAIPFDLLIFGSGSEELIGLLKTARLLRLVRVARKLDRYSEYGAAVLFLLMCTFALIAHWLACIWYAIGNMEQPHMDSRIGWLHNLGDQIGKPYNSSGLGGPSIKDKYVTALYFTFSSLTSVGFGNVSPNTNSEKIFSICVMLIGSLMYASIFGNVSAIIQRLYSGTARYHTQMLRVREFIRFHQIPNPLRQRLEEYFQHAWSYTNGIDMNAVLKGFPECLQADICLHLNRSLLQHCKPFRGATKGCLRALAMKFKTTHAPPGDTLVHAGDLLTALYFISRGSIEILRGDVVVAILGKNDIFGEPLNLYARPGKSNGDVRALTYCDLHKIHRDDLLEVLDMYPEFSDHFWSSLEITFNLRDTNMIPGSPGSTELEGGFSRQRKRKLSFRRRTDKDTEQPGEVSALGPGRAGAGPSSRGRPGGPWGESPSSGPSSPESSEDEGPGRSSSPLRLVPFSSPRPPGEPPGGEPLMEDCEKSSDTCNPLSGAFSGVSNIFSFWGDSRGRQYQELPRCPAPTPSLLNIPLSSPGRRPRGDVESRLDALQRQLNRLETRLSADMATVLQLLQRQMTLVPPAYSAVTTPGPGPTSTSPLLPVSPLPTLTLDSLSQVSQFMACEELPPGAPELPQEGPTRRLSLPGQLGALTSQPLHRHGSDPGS
Regarding `O=C(/C=C/c1ccccc1)N1CCOCC1`, the “hERG current change (%, negative = inhibition) at 10uM” value is recorded as 13.9%.
Under `Cc1cccc(CN2CCC(C(=O)Nc3cccc(-c4cscn4)c3)CC2)n1` stands -48.2%; under `Cc1cc(C(=O)NNC(=O)c2sccc2C)c(C)o1`, 7.27%; under `Cc1cccc(N2CCN(C(=O)COc3cc(=O)n(C)c4ccccc34)CC2)c1C`, -61.2%.
The same measure for `Cc1ccc(CCNC(=O)C2CCN(c3nn4c(=O)cc(C)nc4s3)CC2)cc1`: -33.4%; for `CCOC(=O)C(CC)Sc1nnc2cc(C)c3ccccc3n12` (stereo not shown): -38%; for `CCc1nnc(NC(=O)CSc2nnc(-c3ccoc3C)n2-c2cccc(C)c2)s1`: -58.3%.
The same measure for `Cc1ccc2nc(C)cc(Nc3ccc([N+](=O)[O-])cc3)c2c1`: -14.4%; for `Cc1cc(NC(=O)CN2CCCCC2)n(-c2ccccc2)n1`: 6.65%.
With `CCCCn1c(=O)n(C)c(=O)c2c3c(sc21)COC(C)(C)C3`, the “hERG current change (%, negative = inhibition) at 10uM” value is recorded as -11.1%.
The same measure for `COc1cc(CNc2ncc(-c3ccc(Br)cc3)n2C)cc(OC)c1OC.O=C(O)C(=O)O`: -49.9%; for `CCCN1CCN(CCCNC(=O)Cn2nc(-c3ccc(C)cc3)ccc2=O)CC1`: -24.6%; for `Cl.N=c1n(CCO)c2ccccc2n1Cc1ccccc1`: -25.1%.
The same measure for `CS(=O)Cc1cc(Oc2ccccc2)nc(-c2ccncc2)n1` (stereo not shown): -16.5%.
For `CCOc1ncccc1C(=O)NCCc1ccc(Cl)cc1`, the “hERG current change (%, negative = inhibition) at 10uM” value is given as -5.75%.
The same measure for `COc1ccc(OCC(=O)N2CCN(C3CCC(c4ccccc4)CC3)CC2)cc1` (stereo not shown): -54.4%.
The same measure for `CC1(C(=O)N/N=C/c2ccc3c(c2)OCO3)CC1(Br)Br` (stereo not shown): -5.57%; for `CCc1ccc(-c2nn[nH]n2)cc1`: 4.61%; for `CSCCC(=O)N1CCC(n2nccc2NC(=O)CCCc2ccccc2)CC1`: -5.8%.
The same measure for `O=C(COc1ccccc1)N(Cc1nnc(-c2ccccc2Cl)o1)C1CC1`: -15%; for `CC(OC(=O)C1CCN(S(=O)(=O)c2ccc(Cl)cc2)CC1)C(=O)N1CCc2ccccc21` (stereo not shown): -16.4%; for `O=C(CNC(=O)c1ccco1)OCc1ccc(C(=O)c2ccccc2)cc1`: -69.2%.
Turning to `CCCOc1ccc(N2C(=O)CC(NCC(=O)OCC)C2=O)cc1` (stereo not shown), the “hERG current change (%, negative = inhibition) at 10uM” value was 8.44%.
For `COc1ccc(C)cc1-n1nnnc1SCC1CCCCO1` (stereo not shown), the “hERG current change (%, negative = inhibition) at 10uM” value is reported as -14.8%.
Regarding `O=C(NC1CCSc2ccccc21)c1cc([N+](=O)[O-])ccc1N1CCOCC1` (stereo not shown), the “hERG current change (%, negative = inhibition) at 10uM” value was -57.8%.
Under `CCC1(C(=O)OC)CCc2c(cc(OC)c3ccccc23)C1=O` (stereo not shown) stands 3.07%; under `COc1ccccc1NS(=O)(=O)c1cccc(C(=O)N2CCN(Cc3ccc4c(c3)OCO4)CC2)c1`, -61.4%; under `Cc1[nH][nH]c(=O)c1C(c1ccc(-c2cccc(C(=O)O)c2)o1)c1c(C)[nH][nH]c1=O`, 19.2%.
The same measure for `CC(=O)Nc1ccc(NC(=O)C2CCCN(S(=O)(=O)c3ccc(-n4cnnn4)cc3)C2)cc1` (stereo not shown): 0.72%.
In the case of `O=C(c1ccco1)N1CCCN(Cc2nc(-c3ccc4c(c3)OCO4)no2)CC1`, the “hERG current change (%, negative = inhibition) at 10uM” value came out at -46.1%.
The same measure for `COc1ccc(CCN(C)CC(O)c2ccccc2)cc1OC.O=C(O)C(=O)O` (stereo not shown): -32.2%.
In the case of `C/C(NC(=O)c1ccccc1)=C1/C(=O)CC2C1C2(C)C` (stereo not shown), the “hERG current change (%, negative = inhibition) at 10uM” value is recorded as 2.15%.
The same measure for `CCOC(=O)c1cc2c(=O)n3ccccc3nc2n(CCOC)c1=NC(=O)c1ccncc1`: -51.3%; for `O=[N+]([O-])c1ccccc1Oc1ccc(S(=O)(=O)N2CCOCC2)cc1`: -63.8%; for `COc1ccccc1N1CCN(CC(O)COc2cccc3ccccc23)CC1.Cl` (stereo not shown): -68.3%.
Turning to `CCOC(=O)C1CCN(C(=O)c2ccc(N3CCOCC3)c([N+](=O)[O-])c2)CC1`, the “hERG current change (%, negative = inhibition) at 10uM” value stood at -41.8%.
Take `CCOC(=O)N1CCC(NC(=O)CS(=O)(=O)Cc2nc(-c3cccc(Cl)c3)oc2C)CC1`: the “hERG current change (%, negative = inhibition) at 10uM” value came out at -18.3%.
As for `COc1ccc(CN2C(=NC(=O)CCc3ccccc3)SC3CS(=O)(=O)CC32)cc1` (stereo not shown), the “hERG current change (%, negative = inhibition) at 10uM” value is 3.85%.
The same measure for `CN1CCCN(Cc2nc(-c3ccc(Cl)cc3)no2)CC1`: -72.6%; for `Cc1ccc(OCC(=O)N(C)CC(=O)Nc2ccccc2Cl)c([N+](=O)[O-])n1`: -16.7%.
For the compound `Nc1ccc(NC(=O)c2ccccc2)c2c1C(=O)c1ccccc1C2=O`, the “hERG current change (%, negative = inhibition) at 10uM” value is 2.65%.
The same measure for `COc1ccc(NC(=O)c2cc3ccccc3[nH]2)cc1`: 15.4%; for `COc1ccc(CNCCc2c[nH]c3ccccc23)cc1OC.O=C(O)C(=O)O`: -28%; for `COc1ccc(N2CCN(C(=O)c3ccc4c(c3)[nH]c(=S)n3c5ccccc5nc43)CC2)cc1`: 16.7%.
As for `O=C(NCc1nnc(SCC(=O)N2CCCC2)o1)c1ccc(F)cc1`, the “hERG current change (%, negative = inhibition) at 10uM” value is on record as 14.3%.
The same measure for `Cc1nc2ccccc2c(=O)n1-c1ccc([N+](=O)[O-])cc1`: 7.26%.
